# Source: PubChem (National Center for Advancing Translational Sciences (NCATS))
# Cycloheximide cs – counter-screen for Shiga toxin inhibitors: cycloheximide protein synthesis inhibition. cell reporter, cycloheximide protein synthesis inhibition counterscreen. max response, %. 12% of 300,000 active; in the data active = max response mostly above about 13%, no sharp cut-off; inactive = mostly below about 14%; note: read at 38.3 µM for the half of the compounds with a filed dose; 0% is about no effect
# Shiga toxin inh – Shiga toxin inhibition. Vero cells, Shiga toxin protein synthesis inhibition reporter. inhibition, % at 38.7 µM. 9.2% of 290,000 active; in the data active = inhibition mostly above about 28%, no sharp cut-off; inactive = mostly below about 43%; note: 0% is about no effect
# Vaccinia Venus – inhibitors of vaccinia virus (Venus reporter) | Vaccinia virus Venus reporter expression, fluorescence | Potency, µM (titrated, usually from 36.5 µM), for the others: top-dose activity change, negative = inhibition, usual class: inhibitors | AID 720580 | 0.46% of 330,000 active; calls by dose curve; tested in A549 cells; note: potency is the fitted concentration of half-maximal effect; % is set by controls: 0 for no effect and ±100 for the full control effect; nearly all actives have a fitted effect of over 30% in size
# Marburg entry inh – blocks Marburg virus binding to or entry into cells. 1.8% of 300,000 active. Potency, µM (top dose mostly 37.8 µM), without a hit: top-dose activity change, negative = inhibition, actives largely listed as inhibitors. Marburg virus pseudotyped entry inhibition, cell reporter. AID 540276; calls by dose curve; tested in HEK293 cells; note: potency is the fitted concentration of half-maximal effect; % is set by controls: 0 for no effect and ±100 for the full control effect
# VACV mCherry inh – inhibitors of vaccinia virus infection (mCherry reporter signal). Potency, µM (highest dose often 36.5 µM), without a hit: top-dose activity change, negative = inhibition, actives largely listed as inhibitors. Vaccinia virus mCherry reporter infection, fluorescence. 0.63% of 310,000 active; calls by dose curve; tested in A549 cells; note: potency is the fitted concentration of half-maximal effect; % is set by controls: 0 for no effect and ±100 for the full control effect; nearly all actives have a fitted effect of over 35% in size
# LASV entry inh – Lassa virus entry inhibition. Lassa virus pseudotype entry inhibition, cell reporter. Potency, µM (top dose mostly 37.9 µM), without a hit: at the highest dose activity change, negative = inhibition, usual class: inhibitors. 1.2% of 300,000 active. AID 540256; calls by dose curve; tested in HEK293 cells; note: potency is the fitted concentration of half-maximal effect; % is set by controls: 0 for no effect and ±100 for the full control effect; nearly all actives have a fitted effect of over 50% in size
# Starred values were filed as active, the others as inactive; i = inactive; ? = inconclusive; nt = not tested or not shown; + = active, no number; [ ] = dose if it differs, or a comment. This excerpt belongs to a sample that is enriched for hits.
SMILES,Cycloheximide cs,Shiga toxin inh,Vaccinia Venus,Marburg entry inh,VACV mCherry inh,LASV entry inh
CCOc1ccc(NC(=O)CNC(=O)c2ccco2)cc1,18.0*,16.2,nt,nt,nt,nt
COC(=O)N[C@H](C(C(=O)OC)=C(C)NCc1ccccc1)c1ccco1,nt,nt,nt,-23.9%[14.2 µM],nt,nt
O=C(Nc1nnc(-c2ccccc2)o1)NC1CCCCC1,13.1,19.4,nt,-26.5%,nt,-17.6%
CCCc1cc2c(cc1NC(=O)c1ccc(C(C)(C)C)cc1)OCO2,22.5*,28.8*,-14.0%,?,i,-6.3%
COc1ccc(-n2nc(C(=O)NCc3ccc(F)cc3Cl)c3c4ccccc4n(C)c3c2=O)cc1Cl,nt,nt,6.3%,10.9%[46.1 µM],-12.4%,28.6%[46.1 µM]
CC(/C=N/NC(=O)c1cc(C(C)(C)C)[nH]n1)=C\c1ccccc1,2.5,11.3,-19.8%,?,nt,?
Cc1ccc(NC(=O)CSc2ccccc2NC(=O)c2cccc(Cl)c2)cc1Cl,-2.4,-14.5,0.6%,?,-2.0%,?
Nc1nc(Nc2ccc(Cl)cc2)nc(NCc2ccco2)c1[N+](=O)[O-],48.5*,83.5*,-7.9%[7.34 µM],?,i[7.34 µM],-16.9%
CCC(=O)c1cc(F)c(N2CCN(CC)CC2)cc1C,18.6,-13.3,-4.9%,-28.6%[46.1 µM],-12.3%,-0.6%
CCOC(=O)c1cc2c(s1)-c1ccccc1CC2,36.6*,67.3*,-7.7%,?,nt,3.2%
O=C(NC1CCCCCC1)c1cccs1,37.6*,67.8*,nt,26.5%,nt,17.6%
CC(=O)NCCCNc1ccc([N+](=O)[O-])cc1,23.4*,34.8*,-3.4%,-2.5%,-18.1%,-9.5%
CN(CCC#N)c1ccc(/C=C(\C#N)c2ccccn2)cc1,48.2*,+,-22.5%,8.2µM*,-4.7%,2.24µM*
CCc1cccc(NC(=O)Cn2nc(-c3ccc(OC)cc3)ccc2=O)c1,nt,nt,-0.4%,nt,-12.1%,?
COc1ccc(Cl)cc1NC(=O)CCCn1c(=O)c2cccn2c2cccnc21,nt,nt,-17.5%,nt,?,-16.4%[46.1 µM]
O=C(Nc1ccccc1[N+](=O)[O-])OCC=Cc1ccccc1,nt,nt,-12.2%,nt,-17.5%,nt
O=C(NCCc1ccccc1)c1ccccc1Cl,13.3*,6.2,-6.9%,11.2µM*,-3.9%,?
CN(C)c1cnn(-c2ccccc2)c(=O)c1Cl,43.3*,146.2*,-10.2%,?,-13.1%,17.6%
CCN(CC)c1ccc(/C=N/NC(=O)c2cccc(N3CCCC3=O)c2)cc1,22.9*,42.0*,-1.7%,?,-13.6%,9.2%[46.1 µM]
Cc1cc(C)c2nc(SCC(=O)Nc3cc(C)on3)c(C#N)cc2c1,-1.5,-3.7,0.0%,-6.8%[46.1 µM],i,-13.4%[46.1 µM]
COc1ccc2c(c1)CCc1c(C(=O)Nc3ccc(OC)cc3OC)noc1-2,nt,nt,5.7%,25.7%[46.1 µM],4.5%,7.3%[46.1 µM]
Cc1ccccc1OCC(=O)Nc1c(C)ccc2nsnc12,nt,nt,-20.4%,-21.2%[46.1 µM],-29.7%,-4.5%[46.1 µM]
Cc1cccc(CN2CCN(CC(=O)NCCc3ccc(Cl)cc3)C2=O)c1,nt,nt,2.3%,-7.5%[46.1 µM],-2.2%,?
Cc1ccc(-n2ncc3c(NCCCN4CCCC4=O)ncnc32)c(C)c1,-2.7,-4.6,0.0%,-11.0%,-6.3%,-12.5%
O=C(Nc1ccc2c(c1)oc1ccc(S(=O)(=O)N3CCCC3)cc12)C1CC1,-1.5,3.1,?,-25.0%,?,11.6µM*
SMILES,Cycloheximide cs,Shiga toxin inh,Vaccinia Venus,Marburg entry inh,VACV mCherry inh,LASV entry inh
CCCNC(=O)c1ccc(C2SCC(=O)N2CCc2ccccc2)cc1 (stereo unspecified),-4.5,-4.5,-16.0%,-18.6%,-23.1%,10µM*
COc1ccc(NC(=O)CC2C(=O)N(c3cccc(C)c3)C(=O)N2Cc2cccnc2)cc1 (stereo unspecified),nt,nt,-8.1%,nt,1.1%,3.0%[46.1 µM]
CC(=O)Nc1ccc(/C=C/C(=O)c2ccc3c(c2)OCCO3)cc1,23.5*,45.2*,-20.4%,1.4%[46.1 µM],?,-24.9%
Cc1ccc(CN2CCC(CO)(CC3CCCCO3)CC2)o1 (stereo unspecified),0.4,-4.0,7.4%,12.4%[46.1 µM],-2.5%,5.5%
O=C(CCc1nnc(C2(c3ccc(Cl)cc3)CCC2)o1)NC1CC1,14.0*,-1.7,-14.3%,?,-27.6%,-0.4%[46.1 µM]
Cc1ccc(NC(=O)C2C3CCCCC32)cc1[N+](=O)[O-] (stereo unspecified),48.2*,57.7*,nt,nt,nt,nt
CN1C/C(=C/c2ccccc2[N+](=O)[O-])C(=O)/C(=C\c2ccccc2[N+](=O)[O-])C1,nt,nt,-8.8%,3.16µM*,?,8.91µM*
O=C(/C=C/c1ccc([N+](=O)[O-])cc1)c1ccco1,-2.6,-2.9,nt,nt,nt,nt
CC(Nc1nc(N2CCNCC2)nc2ccccc12)c1ccccc1 (stereo unspecified),0.1,-6.7,?,?,-22.9%,?
O=C(Nc1ccccn1)C1COc2ccccc2O1 (stereo unspecified),31.8*,64.4*,-8.3%,9.1%,-4.6%,14.6%
O=C1OCC(CO)(CO)N=C1NNc1ccc(Cl)c(Cl)c1,7.7,28.5,-6.1%,-16.3%,-2.5%,-6.7%
CCC(C)(C)NC(=O)COc1ccc(OCc2ccccc2)cc1,15.7,27.4,6.1%,-1.9%[46.1 µM],0.7%,-7.7%
CCCNC(=O)C1(C)CCN1C(=O)Cc1ccc(C(C)(C)C)cc1 (stereo unspecified),nt,nt,-3.7%,nt,49.3%,nt
O=C(COc1ccccc1F)NNC(=O)c1cccc(-n2cccc2)c1,-3.0,-7.0,-9.8%,-0.9%[46.1 µM],-12.3%,-1.7%[46.1 µM]
C[C@@H]1CN([C@@H](C)CO)C(=O)CCCn2nncc2CO[C@@H]1CN(C)C(=O)c1cc(-c2ccccc2)on1,nt,nt,-4.6%,nt,-13.4%,nt
COc1cc(C(=O)NC(c2ccccc2Cl)c2cc(Cl)c3cccnc3c2O)cc(OC)c1OC (stereo unspecified),nt,nt,-21.3%,nt,11.2µM*,?
COc1ccc(/C=C2\SC(=O)N(CCc3nnc(N)s3)C2=O)cc1,53.2*,103.6*,-3.5%,nt,-9.3%,nt
COc1ccc(CC(=O)Nc2cc3oc4ccccc4c3cc2OC)cc1,62.7*,111.4*,?,1.8%,?,5.2%
O=C(NCCCN1CCOCC1)c1ccc(S(=O)(=O)N2CCOCC2)cc1,25.9*,-9.0,-9.7%,-12.2%,-12.5%,4.8%
